65 compounds from PubChem BioAssay AID1460 (National Center for Advancing Translational Sciences (NCATS), 2008) can be followed below.

The campaign covered roughly 270,000 compounds. About 5,800 (2.1%) were called active. About 16% were inconclusive and are not listed. What follows is part of a selection rich in actives, with near analogues and random picks from the rest. Unmarked numbers belong to inactive results. The call rests on the fitted dose curve; in most records, active means well fitted inhibition curve with a large enough effect; inconclusive means small, poorly fitted or top-dose-only effect; inactive means flat fitted curve, though single readings scatter.
On the % scale 0 is the no-effect control and ±100 the full control effect; potency means the concentration at half of the fitted maximal effect.

Microtubule-associated protein tau (Homo sapiens), sequence (P10636 561-689 P618L limits assumed): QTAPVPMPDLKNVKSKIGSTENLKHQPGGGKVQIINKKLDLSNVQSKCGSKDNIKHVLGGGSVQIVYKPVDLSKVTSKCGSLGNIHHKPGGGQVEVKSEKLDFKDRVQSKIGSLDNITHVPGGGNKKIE

The assay has as its target Microtubule-associated protein tau (Homo sapiens) (UniProt P10636). Put plainly: qHTS for Inhibitors of Tau Fibril Formation, Thioflavin T Binding. Further: nearly all actives have a fitted effect of over 55% in size. The settings on record: recombinant tau K18 P301L (four-repeat tau fragment), heparin-induced fibrillization, ThT fluorescence; series mostly up to 57.4 µM; activity, negative = inhibition: at the top concentration. The essentials:
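Tau K18 P301L fragment (15 uM unlabeled plus 0.24 uM Alexa 594-labeled) in 100 mM sodium acetate pH 7 with compound, fibrillization induced by 20 uM heparin for 6 hr at 37 C. Thioflavin T (30 uM) added, fluorescence read after 1 hr (ex 450, em 510 nm).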
On the technique in general: In qHTS, concentration-response curves come from the screen itself.
On to `O=C(NC1(C(F)(F)F)N=C(c2ccccc2)N(C2CCCCC2)C1=O)c1ccccc1F` (stereo not given), for which the “activity, negative = inhibition” value was -3.93%.

For the compound `Cn1c(=O)c2c(n3c4ccccc4nc13)NC(=O)CC2c1cccc(Cl)c1` (stereo not given), the “activity, negative = inhibition” value is -2.25%.

With `O=C(/C=C/c1ccc(Cl)c([N+](=O)[O-])c1)c1ccc(O)cc1`, the Potency is 15.8 µM (active).

In the case of `Cc1ccc(NC(=O)Cn2cnc3nc4c(cc3c2=O)CCCC4)cc1Cl`, the “activity, negative = inhibition” value was 6.45%. Still for that read-out and setting: under `CCOC(=O)c1c(-c2ccccc2)csc1NC(=S)NC(=O)c1ccccc1` stands -20%.

For the compound `C[N+](C)(CCCCCC[N+](C)(C)CCCN1C(=O)c2cccc3cccc(c23)C1=O)CCCN1C(=O)c2cccc3cccc(c23)C1=O`, the “activity, negative = inhibition” value was 3.91%. On the same count and under the same terms, as for `Cc1ccc(C(=O)Nc2nnc(-c3cccs3)s2)cc1C`, the figure is 4.48%. Turning to `Cc1ccc(-n2ncc3c(N4CCC(C(N)=O)CC4)ncnc32)cc1`, the “activity, negative = inhibition” value is -3.43%.

As to `CCOC(=O)C1CCCN(C(=O)Cn2ncc3c(C)n(Cc4ccc(F)cc4)c(C)c3c2=O)C1` (stereo not given), the “activity, negative = inhibition” value is -5.22%.

On to `CCOC(=O)c1sc(=S)n2c1[nH]c(=O)c1ccc(C(=O)OC)cc12`, for which the Potency was 7.08 µM (active). Take `CN(C(=O)CSc1nnc(NC(=O)Nc2ccccc2)s1)c1ccccc1`: the “activity, negative = inhibition” value was 2.89%. On to `Cc1cccc(-n2ccnc2SCC(=O)Nc2cccc3ccccc23)c1C`, for which the “activity, negative = inhibition” value is -14.8%. For the compound `COc1cccc2sc(NNC(=O)c3nc4ccccc4s3)nc12`, the Potency is 7.94 µM (active). Consider `Cc1nc2ccccc2cc1O`, for which the “activity, negative = inhibition” value is -0.125%. On the same count and under the same terms, as for `CN(C(=O)CSc1nc2ccc(NC(=O)COc3ccccc3)cc2s1)c1ccccc1`, the figure is -3.95%. Regarding `COc1ccc2c(c1)C(=C(C#N)C#N)C(=O)N2CCc1ccccc1`, the Potency is 28.2 µM (active).

On to `CC(c1ccco1)N(C(=O)COc1ccccc1[N+](=O)[O-])c1ccccn1` (stereo not given), for which the “activity, negative = inhibition” value is -4.05%.

Turning to `COCCNC(=O)CSc1c(C)cnc2c1c(=O)n(C)c(=O)n2C`, the “activity, negative = inhibition” value was -7.06%. For `Cc1cc(NC(=O)CN2CCCC(C)C2)n(-c2nc3ccccc3s2)n1` (stereo not given), the “activity, negative = inhibition” value is -4.78%. On to `CC(CNC(=O)c1nnc(Cc2cccc(F)c2)o1)c1ccccc1` (stereo not given), for which the “activity, negative = inhibition” value is 6.43%. `CC(C)(C)c1ccc(S(=O)(=O)Nc2ccc(O)c(Sc3nc4ccccc4s3)c2)cc1`: the “activity, negative = inhibition” value was -17.4%.

Regarding `Cc1nc2nc(SCC(=O)NC3CCC(C)CC3)nn2c(C)c1Cc1ccccc1Cl` (stereo not given), the “activity, negative = inhibition” value was -13.3%. In the case of `CCn1cc(C(=O)NCCc2ccccc2)c(=O)c2cc(S(=O)(=O)N3CCCCCC3)ccc21`, the “activity, negative = inhibition” value is -5.17%. Still for that read-out and setting: as for `O=C(Nc1ccccc1Cl)c1ccc2nsnc2c1`, the figure is -5.65%; as for `CCOc1cc(C(=O)Nc2nnc3n2CCS3)cc(OCC)c1OCC`, 1.75%. In the case of `CCOc1cccc(CC(=O)N2CCc3c([nH]c4ccccc34)C2c2ccc(OC)cc2)c1OCC` (stereo not given), the “activity, negative = inhibition” value is -12.2%.

`CN1/C(=c2/s/c(=C3/C(=O)N(c4ccccc4)NC3=Nc3ccccc3)n(C)c2=O)C(C)(C)c2ccccc21`: the Potency is 7.94 µM (active). With `Cc1cc(F)ccc1NS(=O)(=O)c1ccc(-n2cccn2)cc1`, the “activity, negative = inhibition” value was 0.124%. The same measure, in the same setting: under `O=Cc1cn(Cc2ccccc2)nc1-c1cccnc1` stands -0.733%.

For the compound `CCOc1ccccc1C(=O)Nc1ccc(S(=O)(=O)N2CCCCC2c2cccnc2)cc1` (stereo not given), the “activity, negative = inhibition” value was 8.63%. On the same count and under the same terms, under `CC1(OC(=O)C2CCCC2)C(=O)C=C2C=C(c3ccc(C#N)cc3)OC=C2C1=O` (stereo not given) stands -0.0683%.

`CC(C)c1ccc(Nc2nnc(SCC(=O)c3nnc(-c4ccccc4)o3)s2)cc1`: the Potency is 17.8 µM (active). Consider `Nc1ccc(Nc2ccccc2)cc1`, for which the Potency is 15.8 µM (active).

As for `Nc1nnnn1CC(=O)N/N=C/c1ccc(-c2cccc(Cl)c2)o1`, the “activity, negative = inhibition” value is 3.14%. On to `C=CCNc1scc(-c2ccccc2)[n+]1CC=C`, for which the “activity, negative = inhibition” value was -6.04%. Turning to `O=C1c2ccccc2C2=Nc3ccccc3SC(c3ccccc3F)C12` (stereo not given), the Potency is 7.94 µM (active). As to `O=C(N/N=C\c1ccc(Br)cc1)c1ccc(Cn2cccn2)o1`, the “activity, negative = inhibition” value is 4.04%. For the compound `Cc1cccc(N=C2NN=C(c3c[nH]c4ccccc34)CS2)c1`, the Potency was 2.82 µM (active).

Take `COc1ccc(-n2c(SCC(=O)Nc3ccc(Cl)c(C)c3)nc3n[nH]c(C)c3c2=N)cc1`: the “activity, negative = inhibition” value is -6.68%.

As for `COc1ccc2nc(Nc3nc(-c4cc5ccccc5oc4=O)cs3)sc2c1`, the “activity, negative = inhibition” value is -4.36%. On the same count and under the same terms, as for `CCOC(=O)C1=NOC(Cn2cc(C(C)=O)c(=O)[nH]c2=O)C1` (stereo not given), the figure is 0.727%.

In the case of `COc1ccc(N2C(=O)CC(Nc3ccc(F)cc3)C2=O)c([N+](=O)[O-])c1` (stereo not given), the “activity, negative = inhibition” value is 4.24%. Still for that read-out and setting: under `COc1ccc(OC)c(CNC(=O)c2c3c(nc4ccccc24)C(=O)N(C2CCCCC2)C3)c1` stands 8.16%; under `CCCOc1ccc(-c2cccc(NS(=O)(=O)c3ccccc3)c2)nn1`, -11%; under `COc1cccc(-c2cc(C(=O)Nc3ccc(C)cc3)[nH]n2)c1`, 16.5%.

For `CCC(=O)Nc1c(C(=O)N2CCN(c3ccc(F)cc3)CC2)oc2ccccc12`, the “activity, negative = inhibition” value was -8.2%. Still for that read-out and setting: under `Cc1c(-c2nsc(NC(=O)c3cccc(Cl)c3)n2)nnn1-c1ccccc1C(F)(F)F` stands 10.2%.

On to `CN(C)c1nc(=Nc2cccc(Cl)c2)ss1`, for which the Potency is 25.1 µM (active). `CCN1C(=O)/C(=C2/Sc3ccccc3N2CCCS(=O)(=O)O)SC1=S`: the “activity, negative = inhibition” value is 7.21%. As to `Cc1ccc(Cl)cc1NC(=O)c1ccccn1`, the “activity, negative = inhibition” value is -6.15%.

As for `Cc1nonc1NC(=O)CSc1nc2ccccc2cc1C#N`, the Potency is 1.78 µM (active). `CNC(=O)c1ccc(-c2nc(CN3CCc4ccccc43)c(C)o2)cc1`: the “activity, negative = inhibition” value was -12.5%. Still for that read-out and setting: as for `Cc1ccc(Cl)cc1NC(=O)CCC(=O)N1CC(C)Sc2ccccc21` (stereo not given), the figure is -16.2%; as for `O=C(COC(=O)Cc1ccc(F)cc1)Nc1cc(S(=O)(=O)N2CCOCC2)ccc1N1CCCC1`, 3.5%; as for `CCCCNC(=O)C(=O)c1ccccc1NC(C)=O`, 0.0865%. In the case of `Cc1cc(Oc2ccccc2)nc(N2CCOCC2)n1`, the “activity, negative = inhibition” value is -5.46%. For the compound `CS(=O)(=O)c1ccc2c(c1)SC1=NC(=O)/C(=C/c3ccco3)C(=N)N12`, the Potency is 7.08 µM (active). Take `COc1ccc2[nH]c3c(c2c1)CCN(C(=O)CCC1CCCC1)C3c1ccc(F)cc1` (stereo not given): the “activity, negative = inhibition” value is -10%. Consider `COc1ccc(C2=NN(c3ccccc3)C(c3cccs3)C2)cc1` (stereo not given), for which the “activity, negative = inhibition” value was -9.36%.

On to `N/C(=N\OC(=O)Cc1ccccc1[N+](=O)[O-])c1ccc(Br)cc1`, for which the “activity, negative = inhibition” value was -2.47%. The same measure, in the same setting: as for `COc1ccc(NC(=O)N2CCCn3nc(C)cc32)cc1OC`, the figure is -3.7%; as for `Cc1ccc(Cl)cc1N1CCN(C(=O)c2cn(C)c3ccc(S(=O)(=O)N(C)C4CCCCC4)cc3c2=O)CC1`, -2.4%.

For the compound `COc1cccc(-n2cc(C(=O)NCc3cccc(Cl)c3)c3ccccc3c2=O)c1`, the “activity, negative = inhibition” value was -10.9%.

On to `CCOC(=O)Cc1csc(NC(=O)Nc2ccccc2)n1`, for which the “activity, negative = inhibition” value is -8.19%. In the case of `CCN(CC)c1ccc2oc(=O)c(C)nc2c1`, the Potency is 7.94 µM (active).
